The text below walks through data of PubChem BioAssay (EPA / NIEHS).

Results filed as inconclusive are left out. Calls of active or inactive are those of the source. How the source made its calls: active means hit-call score of the fitted dose curve at least 0.9, where 1 is the maximum; inconclusive means response in the unintended direction; inactive means score below 0.9.

Chain of human CYP2D6, CYP2D6 (gene 1565) (P10635 whole entry, looked up): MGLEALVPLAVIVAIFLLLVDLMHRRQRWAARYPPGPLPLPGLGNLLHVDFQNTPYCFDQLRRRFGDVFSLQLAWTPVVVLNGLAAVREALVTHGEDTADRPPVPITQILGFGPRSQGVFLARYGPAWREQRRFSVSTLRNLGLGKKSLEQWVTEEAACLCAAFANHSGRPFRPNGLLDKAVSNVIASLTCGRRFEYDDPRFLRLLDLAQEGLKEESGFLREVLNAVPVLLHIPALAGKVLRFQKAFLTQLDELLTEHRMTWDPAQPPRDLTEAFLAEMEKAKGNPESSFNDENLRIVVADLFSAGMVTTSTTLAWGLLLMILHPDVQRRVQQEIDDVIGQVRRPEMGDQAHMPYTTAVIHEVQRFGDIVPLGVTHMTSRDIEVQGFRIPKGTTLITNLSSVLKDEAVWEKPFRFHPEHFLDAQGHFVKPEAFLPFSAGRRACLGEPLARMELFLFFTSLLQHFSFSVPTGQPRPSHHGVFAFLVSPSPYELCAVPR

In the first assay the target is human CYP2D6, CYP2D6 (gene 1565) (UniProt P10635). The assay can be described thus: NVS_ADME_hCYP2D6: NovaScreen (NVS) CYP450-related Enzyme Activity (ADME) Assay for human CYP2D6 (AID 2283107). A digest of the protocol:
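Biochemical fluorescence assay, insect-cell-derived enzyme. Read at 1 h; inhibition taken from loss of signal against acetonitrile. Screened at 10 uM in duplicate, with concentration series for actives.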
In the case of `Cc1[nH]cnc1C[C@H]1CCc2c(C)c3ccccc3n2C1=O`, the AC50 is 3.98 µM (active).

In the case of `CCOC(=O)COc1ccc2c(c1)CC(NCC(O)c1cccc(Cl)c1)CC2` (stereo not given), the AC50 was 2.51 µM (active). The same measure, in the same setting: then `O=c1[nH]c2ccc(S(=O)CCN3CCC(Cc4ccc(F)cc4)CC3)cc2o1` (stereo not given), with 1.3 µM (active); and `CCCCCCc1ccc(O)cc1O`, with 8.17 µM (active); and `Nc1ccc(Nc2ccccc2)cc1`, with 13.8 µM (active). Turning to `CC(C)c1cccc(C(C)C)c1N1C(=O)c2ccc(O)cc2C1=O`, the compound was called inactive. As to `Cc1ccc(N)cc1O`, the AC50 was 3.9 µM (active). For `CC(=O)OCCC(C)C`, the compound was called inactive.

The target of another assay is human CYP2C9, CYP2C9 (gene 1559) (UniProt P11712). Kind of assay: NVS_ADME_hCYP2C9: NovaScreen (NVS) CYP450-related Enzyme Activity (ADME) Assay for human CYP2C9 (AID 2283108). An outline of the steps: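 Fluorescence readout of CYP2C9 activity (SF9-expressed human enzyme) at 0.75 h. The primary screen used 10 uM in duplicate, with concentration-response follow-up for actives; acetonitrile was the negative control.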
Chain of human CYP2C9, CYP2C9 (gene 1559) (P11712 whole entry, looked up): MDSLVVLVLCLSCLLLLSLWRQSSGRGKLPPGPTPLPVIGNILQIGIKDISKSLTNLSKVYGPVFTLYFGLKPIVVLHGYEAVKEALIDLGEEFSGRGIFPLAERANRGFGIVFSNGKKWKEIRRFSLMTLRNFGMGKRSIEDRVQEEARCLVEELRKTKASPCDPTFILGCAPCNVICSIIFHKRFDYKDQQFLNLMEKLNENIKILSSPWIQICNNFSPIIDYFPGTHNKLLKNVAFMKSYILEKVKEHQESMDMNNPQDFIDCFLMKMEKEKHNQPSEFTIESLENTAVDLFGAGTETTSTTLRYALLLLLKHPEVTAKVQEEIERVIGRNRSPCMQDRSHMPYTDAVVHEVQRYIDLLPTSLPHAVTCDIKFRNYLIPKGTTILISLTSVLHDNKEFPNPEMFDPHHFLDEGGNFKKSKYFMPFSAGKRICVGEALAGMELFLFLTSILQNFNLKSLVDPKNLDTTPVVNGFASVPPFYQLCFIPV
As to `Cc1[nH]cnc1C[C@H]1CCc2c(C)c3ccccc3n2C1=O`, the AC50 was 1.77 µM (active).

For the compound `CCOC(=O)c1ccc(C2CCC(NC[C@H](O)COc3ccc(O)c(NS(C)(=O)=O)c3)CC2)cc1` (stereo not given in full), the AC50 was 2.14 µM (active). With `CCc1cc(SCc2sc(-c3ccc(C(F)(F)F)cc3)nc2CN2CCN(c3ccc(OC)cc3)CC2)ccc1OCC(=O)O`, the outcome was inactive. As for `CNS(=O)(=O)c1cc(C(=O)N2CCC(CCN3C4CCC3CC(n3c(C)nc5ccccc53)C4)(c3cccc(F)c3)CC2)c(Cl)cc1F` (stereo not given), the AC50 was 6.52 µM (active). With `O=P(OC(CCl)CCl)(OC(CCl)CCl)OC(CCl)CCl`, the call was inactive. With `O=C(O)c1cccc(N(Cc2cccnc2)c2ccc(OC(F)F)c(OC(F)F)c2)c1`, the AC50 is 6.14 µM (active).

Take `O=C(NS(=O)(=O)/C=C/c1ccccc1)c1ccc(F)cc1Cl`: the AC50 is 6.85 µM (active).

Consider `CCCCCCc1ccc(O)cc1O`, for which the concentration at half-maximal activity (AC50) is 10 µM (active). Still for that read-out and setting: then `Nc1ccc(Nc2ccccc2)cc1`, with 16.1 µM (active); and `COc1ccc(/C=C/S(=O)(=O)NC(=O)c2ccc(C)cc2Cl)cc1`, with 12.7 µM (active). With `CC(C)(O)c1coc(S(=O)(=O)NC(=O)Nc2c3c(cc4c2CCC4)CCC3)c1`, the AC50 is 13.4 µM (active). Turning to `CC(C)c1cccc(C(C)C)c1N1C(=O)c2ccc(O)cc2C1=O`, the AC50 was 4.78 µM (active). Same read-out and setting: next, `Cc1ccc(N)cc1O`: 5.95 µM (active). On the same count and under the same terms, next, `CCN(C(=O)c1cc(C)cc(OC[C@H](C)Nc2ccncc2)c1)C(C)C`: 4.5 µM (active); `CC(=O)OCCC(C)C`: 8.59 µM (active); `Oc1ccc2c(c1)-c1ccccc1C2`: 3.72 µM (active). On the same count and under the same terms, next, `O=C(OC[C@H]1O[C@@H](OC(=O)c2cc(O)c(O)c(OC(=O)c3cc(O)c(O)c(O)c3)c2)[C@H](OC(=O)c2cc(O)c(O)c(OC(=O)c3cc(O)c(O)c(O)c3)c2)[C@@H](OC(=O)c2cc(O)c(O)c(OC(=O)c3cc(O)c(O)c(O)c3)c2)[C@@H]1OC(=O)c1cc(O)c(O)c(OC(=O)c2cc(O)c(O)c(O)c2)c1)c1cc(O)c(O)c(OC(=O)c2cc(O)c(O)c(O)c2)c1`: 3.05 µM (active).
